This is a sample that favours compounds with a hit; in the whole collection about 2.4% have one here.
TDP1 inh: inhibitors of human tyrosyl-DNA phosphodiesterase TDP1; Q9NUW8; recombinant TDP1, AlphaScreen DNA substrate cleavage; Potency, µM (series often up to 130 µM), inactives show top-dose activity change, negative = inhibition, hits mostly inhibitors; 350,000 tested, 0.28% active; further: on the % scale 0 is the no-effect control and ±100 the full control effect; nearly all actives have a fitted effect of over 40% in size
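Recombinant human Tdp1 (E. coli-expressed, 1 nM final) preincubated with compounds 15 min at room temperature, then 5'-biotin/3'-phosphotyrosine-FITC DNA substrate (15 nM final) added for 5 min. AlphaScreen beads (10 ug/ml final) added 10 min; cleavage lowers signal.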
POLK inh: DNA polymerase kappa (human) inhibition. purified Pol kappa, fluorescent DNA synthesis assay, 10 min. 400,000 tested, 0.53% active. Potency, µM (titrated, usually from 107 µM), for the others: at the top dose activity, negative = inhibition, actives largely listed as inhibitors. AID 588579. Q9UBT6; further: on the % scale 0 is the no-effect control and ±100 the full control effect
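First, compounds were pin-transferred onto 10 nM Pol kappa. After 15 min at room temperature, substrate was added to 50 nM final. Fluorescence was then measured kinetically at 0 and 10 min.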
Pol beta inh: DNA polymerase beta (human) inhibition; Pol beta primer extension/strand displacement, fluorescence kinetic; Potency, µM (top dose mostly 114 µM), without a hit: at the top dose activity change, negative = inhibition, usual class: inhibitors; 340,000 tested, 1.3% active; AID 485314; further: on the % scale 0 is the no-effect control and ±100 the full control effect
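Homogeneous kinetic assay of primer extension and strand displacement by 10 nM Pol beta, preincubated 15 min at room temperature with compound before 50 nM substrate (final) was added. Read at 0 and 10 min; four-parameter Hill fit.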
FEN1 inh: human FEN1 inhibition; P39748; Recombinant FEN1 flap cleavage, fluorescence, 15 min; Potency, µM (series often up to 114 µM), inactives show top-dose activity change, negative = inhibition, usual class: inhibitors; 390,000 tested, 0.35% active; AID 588795; further: on the % scale 0 is the no-effect control and ±100 the full control effect; nearly all actives have a fitted effect of over 65% in size
Target sequence (P39748 whole entry, looked up): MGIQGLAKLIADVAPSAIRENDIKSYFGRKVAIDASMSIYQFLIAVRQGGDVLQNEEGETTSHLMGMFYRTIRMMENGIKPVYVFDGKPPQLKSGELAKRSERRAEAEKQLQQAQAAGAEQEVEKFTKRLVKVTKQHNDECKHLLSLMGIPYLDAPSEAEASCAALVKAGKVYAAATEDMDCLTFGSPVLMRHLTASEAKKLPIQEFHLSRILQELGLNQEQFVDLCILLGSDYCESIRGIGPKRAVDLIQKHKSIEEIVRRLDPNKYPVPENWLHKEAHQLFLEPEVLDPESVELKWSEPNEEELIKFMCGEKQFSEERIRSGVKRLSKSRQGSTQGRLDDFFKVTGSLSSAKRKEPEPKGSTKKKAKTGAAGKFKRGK
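Steps: FEN1 (10 nM) dispensed; compound added by pin tool; 15 min at room temperature; substrate added to 50 nM final; reads at 0 min and 15 min; data normalized and fitted (four-parameter Hill).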
Pol iota inh: inhibitors of human DNA polymerase iota; Pol iota fluorescent replication assay, 10 min; 390,000 tested, 1% active; Potency, µM (doses to about 115 µM), for the others: top-dose activity, negative = inhibition, actives largely listed as inhibitors
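Pol iota at 10 nM preincubated 15 min with compounds at room temperature; reaction started with fluorescent substrate, 50 nM final. Fluorescence read kinetically at 0 and 10 min; buffer-only wells as negative control.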
POLH inh: blocks human DNA polymerase eta activity; Q9Y253; 390,000 tested, 1.2% active; Potency, µM (highest dose often 114 µM), inactives show at the top dose activity change, negative = inhibition, most hits filed as inhibitors; recombinant Pol eta, fluorescent DNA replication assay; AID 588591; further: on the % scale 0 is the no-effect control and ±100 the full control effect
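Pol eta (10 nM) was preincubated with compounds for 15 min at room temperature, after which fluorescent replication substrate (50 nM final) was added to start the reaction. Fluorescence was read kinetically at 0 and 10 min.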
Active calls of the source: *; ? = inconclusive; · = not tested or not shown; ! = not confirmed by another sample; [ ] = another dose, or the depositor's remark. The call rests on the fitted dose curve; in most records, active means well fitted curve in the direction sought with a large enough effect; inconclusive means small, poorly fitted or top-dose-only effect, or another doubt; inactive means no such curve, though single readings can be large; an effect the other way counts as inactive or inconclusive. Potency means the concentration at half of the fitted maximal effect.

SMILES	TDP1 inh	POLK inh	Pol beta inh	FEN1 inh	Pol iota inh	POLH inh
CC(C)COc1ccc(C(=O)Nc2ccc(S(=O)(=O)Nc3ncccn3)cc2)cc1	2.9%[2.28 µM]	1.6%	12.9%	7.2%	1.8%	-17.9%
CCOC(=O)c1ccc(NC(=O)CC2C(=O)N(c3ccc(F)cc3)C(=O)N2Cc2ccc3c(c2)OCO3)cc1 (stereo unspecified)	6.4%	-6.5%	-0.4%	8.5%	27.8%	?
O=C(COC(=O)c1ccco1)NCc1ccco1	-2.1%	-3.6%	-6.3%	2.0%	-16.1%	-7.6%
O=[N+]([O-])c1ccc(O)c(C=Nc2ccc3c(c2)OCO3)c1	0.0%	-10.7%	53.4%	-2.8%	-8.8%	-16.3%
CN(C)CCNC(=O)c1cc(Sc2ccc(F)cc2)nc2ccccc12	0.0%	·	0.5%	·	·	·
C=CCOc1ccc(/C=C2\SC(=S)N(C(C(=O)O)c3ccccc3)C2=O)cc1 (stereo unspecified)	5.6%	-3.7%	5.4%	0.8%	?	79.4µM*
O=C(COC(=O)CNC(=O)c1ccc(-c2ccccc2)cc1)NCc1ccco1	·	-9.7%	8.91µM*	0.9%	70.5%	-21.9%
C/C(=N\NC(=O)c1ccccc1O)c1ccc(NC(=O)Cc2ccccc2)cc1	56.2µM*	-16.9%	-0.6%	-4.0%	6.3%	15.0%
Cc1cccn2c(=O)c3cc(C(=O)NCCc4ccccc4)sc3nc12	-16.3%	-23.9%	14.1µM*	-5.3%	?	?
COc1cccc(NC(=O)c2ccccc2OCC(=O)Nc2ccc(Br)cc2)c1	·	-3.0%	·	-18.2%	4.2%	·
COc1cc(F)c(S(=O)(=O)N2CCN(S(=O)(=O)c3ccc(NC(C)=O)cc3)CC2)c(F)c1	0.4%	·	·	·	·	·
COCCN1C(=O)c2oc3ccc(C)cc3c(=O)c2C12C(=O)N(C)c1ccccc12 (stereo unspecified)	0.0%	-3.3%	21.4%	?	3.9%	-8.1%
COc1ccc(CCn2c(=O)c3cccnc3n(CC(=O)Nc3c(C)cc(C)cc3C)c2=O)cc1OC	-2.9%	-1.7%	7.0%	20.6%	6.1%	-10.0%
Nc1ccccc1C(=O)/C=C\c1ccc2c(c1)OCO2	11.1%[21 µM]	·	·	·	·	·
O=C(CCC1CC(=O)Nc2ccccc21)NCc1ccccc1 (stereo unspecified)	3.5%	-20.6%	-10.8%	-18.8%	?	89.1µM*
COCCN1C(=O)/C(=C/c2ccc(OCc3ccc(C(=O)O)cc3)c(OC)c2)SC1=Nc1ccccc1	5.1%	-3.2%	50.1µM*	-18.4%	4.8%	28.2µM*
COc1ccccc1N1CSC2=C(C#N)C(c3ccc(SC)cc3)CC(=O)N2C1 (stereo unspecified)	6.1%	?	25.1µM*	?	?	44.7µM*
COc1cc(C(=O)NC2CCN(C)CC2)ccc1Nc1ncc2c(n1)N(Cc1ccccc1)CCC(=O)N2C	·	-9.9%	·	?	39.1%	-12.1%
Cc1ccc(C2C(C#N)=C(N)N(c3cccnc3)C3=C2C(=O)CCC3)s1 (stereo unspecified)	-2.4%	-2.0%[60.1 µM]	?	-2.3%	?	56.2µM*
COC(=O)C1N2C(=O)[C@@H](NC(=O)COc3ccccc3)[C@H]2SC1(C)C (stereo partly specified)	·	13.6%	·	3.3%	79.4µM*!	-6.1%
COC(=O)c1ccc2c(c1)C(C)(C)C(/C=C/c1ccc(O)cc1)=[N+]2C	5.6%	28.2µM*	?	44.7µM*	25.1µM*	16.5%
Cc1cc(=O)oc2cc(OCc3ccc(C(=O)OCC(=O)N(C)C4CCS(=O)(=O)C4)cc3)ccc12 (stereo unspecified)	-5.1%	-12.5%	?	-12.3%	-11.3%	-16.9%
COc1ccc(C(=O)N2CCOC2CNC(=O)C(=O)NCc2ccccc2)cc1 (stereo unspecified)	·	·	·	·	·	-12.1%
CCC(Nc1ccc(-c2nc(-c3ccccn3)no2)cc1[N+](=O)[O-])c1ccccc1 (stereo unspecified)	5.7%	-16.9%	-11.4%	-6.7%	10.7%	-15.2%
c1coc(-c2nnc(-c3ccco3)nn2)c1	·	17.8µM*	7.94µM*	44.7µM*	?	8.91µM*
SMILES	TDP1 inh	POLK inh	Pol beta inh	FEN1 inh	Pol iota inh	POLH inh
Cc1sc2c(c1C)c(=O)n(-c1cccc(C(F)(F)F)c1)c(=O)n2Cc1ccc(F)cc1	-0.9%	-5.7%	11.0%	19.3%	-3.9%	·
Cc1cccc(NC(=O)Cn2nnc(-c3nc(-c4ccncc4)no3)c2N)c1	2.8%	3.1%	56.2µM*	-3.3%	20.5%	·
CC1Cc2ccccc2N1C(=O)COC(=O)c1ccc([N+](=O)[O-])o1 (stereo unspecified)	1.7%	-7.7%	·	28.2µM*	?	?
O=C(O)c1cc(N/N=C/C=C/c2ccccc2)ccc1Cl	2.6%	-10.1%	?	-1.9%	-8.8%	-13.4%
CSc1cccc(NC(=O)Cn2nnc(C(=O)NCCc3ccccc3)c2N)c1	-3.8%	-4.9%[60.1 µM]	25.1µM*	2.1%	79.4µM*	-21.0%
CCc1ccc(NC(=O)CC2C(=O)N(c3ccc(Cl)cc3)C(=O)N2C2CCCC2)cc1 (stereo unspecified)	5.6%	?	-0.3%	39.8µM*	89.1µM*	-14.5%
O=C(O)c1ccc(NC(=O)c2cc3c([nH]c2=O)CCCC3=O)cc1	·	-14.7%	·	?	-29.9%	·
Cc1ccc(NC(=O)Nc2nnc(-c3ccncc3)s2)cc1C	-5.6%	?	1.2%	-11.3%	22.4µM*	89.1µM*
Cc1cccc(C)c1OCc1cn(CC(=O)c2ccc(O)cc2)nn1	·	-1.9%	·	-10.8%	7.94µM*	-0.2%
CN(C)CCNC(=O)c1cccc2[nH]c(-c3ccncc3)nc12	·	-33.0%	·	44.7µM*	?	14.5%
O=C(CCCN1C(=O)/C(=C/c2ccc3c(c2)OCO3)SC1=S)Nc1ccc(C(=O)O)cc1	4.4%	-12.2%	1.4%	-29.4%	-22.0%	89.1µM*
O=C(O)c1ccc(Cn2ccc3ccccc32)o1	·	-9.5%	?	1.5%	9.6%	44.7µM*
Cc1c(CCC(=O)O)c(=O)oc2cc3occ(-c4ccc(F)cc4)c3cc12	2.3%	-22.3%	?	?	?	16.0%
Nc1c(C(=O)NCCc2ccccc2)nnn1CC(=O)Nc1ccc(Cl)cc1	-6.3%	-28.4%	?	-14.2%	79.4µM*	-6.7%
O=C(O)CCCN1C(=O)c2cccc3cccc(c23)C1=O	·	-16.5%	42.4%	-4.0%	20.7%	-1.9%
O=C(COC(=O)Cc1ccc(Cl)c(Cl)c1)NCc1ccco1	-0.2%	-6.1%	·	11.6%	13.1%	-8.3%
O=C(Nc1ccc(NC(=S)NC(=O)c2cccs2)cc1)c1ccco1	-1.2%	?	?	?	35.5µM*	79.4µM*
O=C(O)c1cccc(N2C(=O)C3CC=CCC3C2=O)c1 (stereo unspecified)	0.0%	-3.0%	-0.7%	-0.9%	0.9%	13.2%
CC1C/C(=C\c2cccnc2)C(=O)/C(=C/c2cccnc2)C1 (stereo unspecified)	3.5%	-5.8%	-2.3%	2.1%	15.8µM*	20µM*
